Laboratory results: PubChem BioAssay (NCI)
About 79,000 compounds went through this panel and 15% of them were active in at least one assay; those are over-represented in the sample as a whole. Active and inactive are the calls of the source. Cut-off read from the data, not from the text of the source: active = growth inhibition above about 70%; inactive = the rest.

Assays:
[1] = NCI Yeast Anticancer Drug Screen. Data for the rad50 strain (AID 155);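 note: 0% = growth of vehicle-only cultures of the same strain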; conditions: S. cerevisiae rad50 strain growth inhibition; at 50.0 µM; stronger effect = higher value
How it was run: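 Compounds were tested on a yeast strain with an engineered DNA damage repair alteration; the reported value is growth inhibition normalised to vehicle treatment.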

[2] = NCI Yeast Anticancer Drug Screen. Data for the mec2-1 strain (AID 157); conditions: S. cerevisiae mec2-1 strain, at 50.0 µM, stronger effect = higher value
How it was run: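 Cells of the genetically defined mec2-1 yeast strain are incubated with test compound. Inhibition of growth is calculated against vehicle-treated controls.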

[3] = NCI Yeast Anticancer Drug Screen. Data for the sgs1 mgt1 strain (AID 161);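 note: 0% = growth of cultures given vehicle only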; conditions: S. cerevisiae sgs1 mgt1 strain, at 50.0 µM, stronger effect = higher value
How it was run: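 Inhibition of yeast growth, normalised to vehicle-treated controls, is reported for a strain bearing genetic alterations in DNA damage repair.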

[4] = NCI Yeast Anticancer Drug Screen. Data for the cln2 rad14 strain (AID 165);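 note: 0% = growth equal to vehicle treated cultures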; conditions: S. cerevisiae cln2 rad14 strain, at 50.0 µM, stronger effect = higher value
How it was run: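 The screen exposed genetically defined yeast (cln2 rad14) to test compounds and scored growth inhibition relative to vehicle-treated controls.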

[5] = NCI Yeast Anticancer Drug Screen. Data for the bub3 strain (AID 167); conditions: S. cerevisiae bub3 mutant strain, at 50.0 µM, stronger effect = higher value
How it was run: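 Growth of a checkpoint-deficient yeast mutant is measured after compound exposure. Values represent inhibition relative to vehicle.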

[6] = NCI Yeast Anticancer Drug Screen. Data for the mlh1 rad18 strain (AID 175); conditions: S. cerevisiae mlh1 rad18 strain growth inhibition; at 50.0 µM; stronger effect = higher value
How it was run: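 Compound-treated yeast growth, normalised to vehicle controls. Strain bears defined DNA repair mutations.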

Row | Compound | growth inhibition [1] | growth inhibition [2] | growth inhibition [3] | growth inhibition [4] | growth inhibition [5] | growth inhibition [6]
1 | CCOC(=O)Nc1nc2cc(C(=O)OC)n(C)c2s1 | 19.4% (inactive) | 23.6% (inactive) | 25.7% (inactive) | 11.1% (inactive) | 7.4% (inactive) | 18.9% (inactive)
2 | CCCCOC(=O)c1ccc(OCCCC)cc1 | 23.6% (inactive) | 19.6% (inactive) | 16.6% (inactive) | 13.2% (inactive) | 10.5% (inactive) | 17.8% (inactive)
3 | CN(C)CC(CN(C)C)C(=O)c1ccccc1 | 8.6% (inactive) | 19.6% (inactive) | 16.3% (inactive) | -1% (inactive) | -24.1% (inactive) | -4.05% (inactive)
4 | CCN(CC)c1nc(=O)c(C(=O)C(C)(C)C)c(C(C)(C)C)o1 | -14.9% (inactive) | -39% (inactive) | -34.1% (inactive) | -11.8% (inactive) | -9.15% (inactive) | -17.1% (inactive)
5 | O=S(=O)(Nc1cccc(Br)c1)N1CCCCC1 | 23.5% (inactive) | 10% (inactive) | 23.6% (inactive) | 13.8% (inactive) | 28.6% (inactive) | 31.6% (inactive)
6 | CCOC(=O)CCC[Si](CC)(CC)CC | 13.9% (inactive) | 12.3% (inactive) | 1.5% (inactive) | -22.1% (inactive) | -15% (inactive) | 5.9% (inactive)
7 | C=CCNCc1cc(Cl)cc(Cl)c1O | -8.35% (inactive) | -4.4% (inactive) | -19.1% (inactive) | -51.1% (inactive) | -10.2% (inactive) | 17.2% (inactive)
8 | Nc1cc2c(cc1I)-c1ccccc1C2O (stereo not drawn) | 1.65% (inactive) | 4.55% (inactive) | -12.8% (inactive) | -2.9% (inactive) | 11.2% (inactive) | -8.75% (inactive)
9 | CCCC1(C)OCC(CCl)O1 (stereo not drawn) | -41.6% (inactive) | -28.4% (inactive) | -14.6% (inactive) | -13.2% (inactive) | -18.3% (inactive) | 0.15% (inactive)
10 | CCOc1ccccc1N=Nc1c(C)nc(N)nc1OCC | 6.65% (inactive) | 6.65% (inactive) | 6.55% (inactive) | -30.1% (inactive) | 4% (inactive) | 14.9% (inactive)
11 | NNc1ncnc2c(C3OC(CO)C(O)C3O)[nH]nc12 (stereo not drawn) | 7% (inactive) | 6.35% (inactive) | 8.2% (inactive) | -70.3% (inactive) | 7.15% (inactive) | 8.95% (inactive)
12 | NC(=O)CC(N)=O | 6.1% (inactive) | -5.1% (inactive) | -2.35% (inactive) | 9.4% (inactive) | 1.25% (inactive) | 4.6% (inactive)
13 | O=C1C(Cl)=C(SCc2ccccc2)C(=O)c2ccccc21 | 17.8% (inactive) | 72.7% (active) | 48.2% (inactive) | -11.3% (inactive) | 61.9% (inactive) | 42.9% (inactive)
14 | COC(=O)CCS(=O)(=O)Cc1ccccc1 | 0.95% (inactive) | -1.3% (inactive) | -6.95% (inactive) | -7.9% (inactive) | -1.65% (inactive) | -0.5% (inactive)
15 | CCOCCOC(=O)C1CCC(=O)N1CN(C(C)=O)c1cc(OC)ccc1OC (stereo not drawn) | -17.9% (inactive) | -3.6% (inactive) | -30.9% (inactive) | 6.1% (inactive) | -0.5% (inactive) | -39.5% (inactive)
16 | C=C(C)[C@@H]1CC[C@]2(C)CC[C@]3(C)[C@H](CC[C@@H]4[C@@]5(C)CC[C@H](OC(=O)c6ccccc6)C(C)(C)[C@@H]5CC[C@]43C)[C@@H]12 | -7.6% (inactive) | -16.6% (inactive) | -26.4% (inactive) | 2.9% (inactive) | -0.65% (inactive) | 0% (inactive)
17 | C=C1C(=O)[C@@]23CC[C@@H]4[C@@]5(C)CCC[C@@]4(OC5=O)[C@@]2(C)CC[C@@H]1C3 | 92.1% (active) | 93.7% (active) | 93.8% (active) | 89.3% (active) | 93.3% (active) | 92.3% (active)
18 | CC1(C)CC2(C)NCCN2C(=S)N1 (stereo not drawn) | 3.25% (inactive) | 2.3% (inactive) | 15.8% (inactive) | 12.2% (inactive) | -5.45% (inactive) | -7.8% (inactive)
19 | Cc1ccc(C2(c3ccccc3)c3ccccc3C(=O)N2c2ccccc2)cc1 (stereo not drawn) | 97% (active) | 97.6% (active) | 97.7% (active) | 95% (active) | 97.2% (active) | 96.9% (active)

Row | Compound | growth inhibition [1] | growth inhibition [2] | growth inhibition [3] | growth inhibition [4] | growth inhibition [5] | growth inhibition [6]
20 | Nc1ccc2c(=O)[nH][nH]c2c1 | -26.6% (inactive) | -40.5% (inactive) | -25% (inactive) | 10.8% (inactive) | -25.2% (inactive) | -9.2% (inactive)
21 | NC(CSS(=O)(=O)CC(N)C(=O)O)C(=O)O (stereo not drawn) | -5.85% (inactive) | 3.45% (inactive) | 6.15% (inactive) | -20.7% (inactive) | 6.4% (inactive) | -7.05% (inactive)
22 | COC(=O)c1ccccc1NC(=O)Nc1ccc(SC)cc1 | -2% (inactive) | 24.4% (inactive) | 19.6% (inactive) | -8.65% (inactive) | 31.2% (inactive) | 14.3% (inactive)
23 | COc1cc2c(cc1C(C)c1ccc(OC(C)C)cc1)OCO2 (stereo not drawn) | -4.7% (inactive) | -9.95% (inactive) | -3.95% (inactive) | -48.5% (inactive) | -5.9% (inactive) | -11.5% (inactive)
24 | CCC1(C(=O)OC)CCc2c(OC)ccc(OC)c2C1=O (stereo not drawn) | -8.65% (inactive) | -9.35% (inactive) | 0.1% (inactive) | 3.25% (inactive) | -12.9% (inactive) | -46.8% (inactive)
25 | NC(=O)C(=CNC(=S)Nc1ccc(Cl)c(Cl)c1)C(N)=O | 8.6% (inactive) | -3.75% (inactive) | 18.4% (inactive) | 27.3% (inactive) | 2.05% (inactive) | 3.9% (inactive)
26 | O=CNc1ccccc1-c1ccccc1 | -33.3% (inactive) | -15% (inactive) | -18% (inactive) | -17.1% (inactive) | -0.15% (inactive) | 2.55% (inactive)
27 | c1ccc(CCc2nccc3ccccc23)cc1 | 8.55% (inactive) | -0.55% (inactive) | -5.6% (inactive) | -0.9% (inactive) | 13.9% (inactive) | 1.1% (inactive)
28 | CCCCCCCCCCCCCCCCN (tested in a mixture with another compound) | 29.9% (inactive) | -11.1% (inactive) | 7.9% (inactive) | -24.1% (inactive) | 26.5% (inactive) | 17.4% (inactive)
29 | CC(C)=CCCC(=O)C(c1nc2nnc(N)n2[nH]c1=O)c1nc2nnc(N)n2[nH]c1=O | 13.3% (inactive) | 13.6% (inactive) | -1.95% (inactive) | 17.8% (inactive) | 1.6% (inactive) | -7.55% (inactive)
30 | CC1(C)OC2OC(C3COS(=O)O3)C(Cl)C2O1 (stereo not drawn) | -2% (inactive) | 2.45% (inactive) | -1.4% (inactive) | -48.8% (inactive) | -0.7% (inactive) | 8.6% (inactive)
31 | CCCCCNC(=O)c1ccc([N+](=O)[O-])cc1 | 7.35% (inactive) | -1.75% (inactive) | 3.75% (inactive) | 4.85% (inactive) | -1% (inactive) | 13.9% (inactive)
32 | CC(=O)NCCOC(=O)c1ccccc1 | 34.5% (inactive) | 4.75% (inactive) | 16.4% (inactive) | -17.9% (inactive) | 4.05% (inactive) | 5.9% (inactive)
33 | COc1cc(C(=O)C/C(CCC(=O)Nc2ccc(Cl)cc2Cl)=N/Nc2nnc(C)n2N)ccc1O | -19.6% (inactive) | -4.2% (inactive) | -25.6% (inactive) | 13.4% (inactive) | 7.1% (inactive) | -5.05% (inactive)
34 | O=C1Cc2c([nH]c3ccc(Cl)cc23)-c2ccccc2N1 | 5.55% (inactive) | 2.1% (inactive) | -50.9% (inactive) | 13.8% (inactive) | -7.9% (inactive) | 17.1% (inactive)
35 | NC(=S)NNC(=O)/C(=C/c1ccc(/C=C(\NC(=O)c2ccccc2)C(=O)NNC(N)=S)cc1)NC(=O)c1ccccc1 | 32.8% (inactive) | 27% (inactive) | 29.3% (inactive) | 39.8% (inactive) | 39.2% (inactive) | 31.8% (inactive)
36 | CCC(=O)Nc1cc(C)c(C)cc1C | 4.75% (inactive) | -10.2% (inactive) | -2.2% (inactive) | -42% (inactive) | 6.6% (inactive) | -8.4% (inactive)
37 | CN(Cc1ccccc1)C(=O)c1ccccc1C(=O)O | -9.2% (inactive) | -2.85% (inactive) | -4.75% (inactive) | -15.9% (inactive) | -4.95% (inactive) | 13.2% (inactive)
38 | COC1/C=C/OC2(C)Oc3c(C)c(OC(C)=O)c4c(c3C2=O)C(=O)C=C(NC(=O)/C(C)=C\C=C\C(C)C(OC(C)=O)C(C)C(O)C(C)C(OC(C)=O)C1C)C4=O (stereo not drawn) | 13.6% (inactive) | 20.7% (inactive) | 26.1% (inactive) | 21.6% (inactive) | 9.45% (inactive) | 42.9% (inactive)
